Assay results: PubChem BioAssay AID1345082 (National Center for Advancing Translational Sciences (NCATS), 2018)
Screen size: about 94,000 compounds; about 4,000 (4.3%) were called active. Another 29% or so got no clear call; they are omitted. The list comes from a sample in which actives are over-represented; it also holds similar structures and randomly drawn compounds. A number with no mark means an inactive call. Calls follow the shape of the dose curve; as a rule, active = well fitted inhibition curve with a large enough effect; inconclusive = small, poorly fitted or top-dose-only effect; inactive = no such curve, though single readings can be large or run the other way.

test: Cytotoxic Profiling in NIH 3T3 Cell Line of Diverse Libraries Using Quantitative High-Throughput Screening; conditions: NIH 3T3 viability, CellTiter-Glo ATP luminescence, 48-72 h; series mostly up to 96.7 µM; activity change, negative = cytotoxicity: at the top concentration; also: nearly all actives have a fitted effect of over 55% in size
Excerpt: Cell-based phenotypic screening is a commonly used approach to discover biological pathways, novel drug targets, chemical probes and high-quality hit-to-lead molecules. Many hits identified from high-throughput screening campaign are ruled out through a series of follow-up potency, selectivity/specificity, and cytotoxicity assays. Prioritization of molecules with little or no cytotoxicity for a more in-depth downstream evaluation influence the future direction of projects, so cytotoxicity profiling of the screening libraries at early stage is essential for increasing the likelihood of candidate success. In this study, we analyzed results from a cell-based cytotoxicity screening campaign, comprising nearly 10,000 compounds in NCATS annotated libraries, and over 100,000 compounds in a diversity library, evaluated in four normal cell lines (HEK 293, NIH 3T3, CRL-7250 and HaCat) and a cancer cell line (KB 3-1, a HeLa subline) with overall screening outcomes, hit rates, pan-activity and selectivity. For the annotated library, we also examined the primary targets and mechanistic pathways regularly associated with cell death. To our knowledge, this is the first study to use high-throughput screening to profile large libraries for cytotoxicity assessment in both normal and cancer cell lines. In summary, the results generated here constitutes a valuable resource for the scientific community and provides insight on identifying cytotoxic compounds with particular mechanisms of action, and prioritizing compounds with suitable cytotoxicity profile for further evaluation.
NIH 3T3 cells were seeded into white 1536-well plates using a Multidrop Combi peristaltic dispenser (ThermoFisher, Waltham, MA) at a density of 400 cells/well in 5 uL of medium respectively. A pintool (Kalypsys) was used to transfer 23 nL of compound solution to the 1536-well assay plates. After 48 or 72 hr incubation at 37 degree Celsius, 5% CO2 and 95% humidity, 2.5 uL of CellTiter-Glo (Promega) was dispensed into each well using a dispenser (Aspect Automation, St. Paul, MN) with solenoid valves (Lee Valves, Westbrook CT). Plates were left at room temperature for 10 min before imaging the ATP-coupled luminescence using a ViewLux microplate imager (PerkinElmer, Waltham, MA).
% is scaled to controls: 0 for no effect and ±100 for the full control effect; potency is read from the fitted curve at half-maximal effect.

Row | Compound | activity change, negative = cytotoxicity | Potency | outcome
1 | CN1C[C@@H](NC(=O)c2ccccc2)C[C@H]1c1nc(-c2ccccc2)no1 | -17.1% [at 174 µM] |  | 
2 | COc1ccc(CC(=O)N2CCC[C@@H]2C(=O)N2CCC(N3CCOC3=O)CC2)cc1 | -3.95% |  | 
3 | CCCc1nc(NCC(c2ccccn2)N2CCOCC2)c2cnn(C)c2n1 (stereo unspecified) | -21.1% |  | 
4 | O=C(CCc1nnn2c1CN(C(=O)NCCc1ccccc1)CC2)NC1CC1 | 1.43% |  | 
5 | Cc1ccc2c(c1)C(C[C@H]1CN(C(=O)NC(C)C)CC[C@H]1CC(=O)O)=NCC2 | 1.35% [at 174 µM] |  | 
6 | CC(C)(C)n1nnnc1C1CC2(CCOCC2)C(=O)N1Cc1ccc(F)cc1 (stereo unspecified) | -0.724% |  | 
7 | O=C(c1ccc(C(F)(F)F)cc1)N1CCCC2(CC(c3ccccn3)=NO2)C1 (stereo unspecified) | -7.84% |  | 
8 | O=C(NCCc1ccccc1)c1ccc2nnc(-c3cccc(C(F)(F)F)c3)n2c1 |  | 39.8 µM (active) | 
9 | CCn1nc(CNC(=O)C2CCC(=O)N(C3CCCC3)C2)c2ccccc21 (stereo unspecified) | -3.82% |  | 
10 | Cc1ccc(C)c(NC(=O)C2CC(=O)N(c3n[nH]c4cc(Br)ccc34)C2)c1 (stereo unspecified) | -8.49% |  | 
11 | O=C(NCC1CC1)c1ccc2nnc(CC3CC3)n2c1 | -23.9% [at 138 µM] |  | 
12 | O=C(c1cccs1)N1CCOCC2(CN(Cc3cc(F)cc(F)c3)C2)C1 |  |  | inactive
13 | CN(c1ccccc1)c1cc(=O)c2ccnc(-c3ccc(CO)cc3)c2o1 |  | 8.91 µM (active) | 
14 | COCc1nc(-c2ccc(OC3CNC3)cc2)no1 | -1.51% |  | 
15 | CC(C)Nc1ncc(C(=O)NC2CCCN(CCc3ccccc3)C2)cn1 (stereo unspecified) | -6.8% |  | 
16 | CN(CC#N)C(=O)[C@H]1CN(Cc2ccccc2)C[C@H]1C(=O)O | -15.6% |  | 
17 | CC(C)(C)C(=O)N1CCCC1C(=O)N1CCC(N2Cc3ccccc3C2=O)CC1 (stereo unspecified) | -10.6% |  | 
18 | CS(=O)(=O)c1ccc(CN2CCOC(c3cccnc3)C2)cc1 (stereo unspecified) |  |  | inactive
19 | CCOc1ccccc1C1NC(=O)N(CC(=O)Nc2c(C)cccc2Cl)C2=C1C(=O)OC2 (stereo unspecified) | -3.32% |  | 
20 | CCn1cc(CN2CCCCCNC(=O)[C@@H]3CCC[C@@H]32)cn1 | -2.66% |  | 
21 | Cc1cccc(CN2CCc3ncc(C(=O)NCc4ccccc4)n3CC2)n1 |  | 89.1 µM (active) | 
22 | CC(C)(C)c1ccc(C(=O)N2C[C@@H](CO)[C@H](c3ccccn3)C2)cc1 | -21% |  | 

Row | Compound | activity change, negative = cytotoxicity | Potency | outcome
23 | CC(C)C[C@@H]1N[C@H](C(=O)NC(C)C)Cc2c[nH]c3cccc1c23 |  | 100 µM (active) | 
24 | O=C(NCc1ccc(F)cc1F)c1nnn2c1COC(c1ccc(Br)cc1)C2 (stereo unspecified) | -20.1% |  | 
25 | COc1cccc([S+](=O)([O-])N2CCCC3(CC(c4ccccc4)=NO3)C2)c1 (stereo unspecified) | -14.2% |  | 
26 | Cc1noc(-c2ccccc2OC2CCN(C(=O)c3cnccc3C)C2)n1 (stereo unspecified) | -15.5% |  | 
27 | Clc1ccc(-c2nnc3n2CCN(Cc2cccc4ccccc24)C3)cc1 | -1.44% |  | 
28 | Cc1ccncc1C(=O)N1CCC2(CC1)CC(c1ccccc1)C(=O)N2C (stereo unspecified) | -21.3% |  | 
29 | Cc1ccccc1NC(=O)CN1C(=O)NC(c2ccccc2Cl)C2=C1COC2=O (stereo unspecified) | 3.33% |  | 
30 | Cc1nc(-c2c3n(c(=O)n(CC(=O)Nc4ccccc4C)c2=O)CCCCC3)no1 | -7.9% |  | 
31 | COc1ccc(C(=O)N2CCCN(C(=O)C3CC3)C(c3ccccc3)CC(=O)NCC2)cn1 (stereo unspecified) | -7.53% |  | 
32 | CC(C)C(=O)N1CCOc2ccc(CN3CCc4ccccc4C3)cc2C1 | -17.2% |  | 
33 | COc1cc(F)ccc1-c1ccc(COc2ccc3c(cnn3CCC(=O)O)c2)cc1 | -21.2% [at 138 µM] |  | 
34 | Cc1cc(=O)n(CC(=O)Nc2cccc(Cl)c2C)c(N2CCc3ccccc3C2)n1 | 2.06% |  | 
35 | CC(C)(C)c1csc(NC(=O)c2ccc3c(c2)OCCN(C2CCC2)C3)n1 |  | 79.4 µM (active) | 
36 | O=c1cc(-c2cccnc2)oc2c(-c3cccc(CO)c3)nccc12 |  | 31.6 µM (active) | 
37 | CN1CCC(NC[C@H]2O[C@@H]3C[C@@H](CC(=O)NCc4cnn(C)c4)O[C@@H]3[C@@H]2O)CC1 | 1.18% [at 174 µM] |  | 
38 | CN(Cc1ccccc1)Cc1cc(CC2(NCc3ccc(CO)o3)COC2)no1 | -19.5% [at 174 µM] |  | 
39 | CC(C)(C)c1nc(C(=O)N2CCOCC2)n2ccccc12 | -17.5% [at 138 µM] |  | 
40 | CNC(=O)c1cccc(-c2cnc3[nH]cc(CC(=O)NCc4cccc(F)c4)c3c2)c1 |  | 89.1 µM (active) | 
41 | COc1ccc(Cn2c(=O)c(C(=O)N3CCN(C(=O)Nc4ccccc4)CC3)nc3cccnc32)cc1 | -14% |  | 
42 | COc1ccc(N2Cc3c(NCc4cccs4)ncnc3N(C)CC2=O)cc1 | -18.8% |  | 
43 | O=C(NC1CCCC1)N1CCC(c2noc(-c3ccccc3)n2)C1 (stereo unspecified) |  | 39.8 µM (active) | 
44 | CC#CCN1C(=O)NC(CCc2ccccc2)(C2CCN(Cc3ccccc3-c3ccco3)CC2)C1=O (stereo unspecified) | -25.6% |  | 

Row | Compound | activity change, negative = cytotoxicity | Potency | outcome
45 | CC(C)c1ccc(N2C(=O)N[C@@H]3CCN(C(=O)c4ccc(C(C)(C)C)cc4)[C@@H]3C2=O)cc1 |  | 70.8 µM (active) | 
46 | COc1cccc(NC(=O)Cn2c(=O)n(-c3ccc(F)cc3)c(=O)c3c2cc(C)n3C)c1 | -15.1% |  | 
47 | CCNC(=O)O[C@@H]1CO[C@H]2[C@@H]1OC[C@@H]2NC(=O)c1cccc(C(=O)OC)c1 | 1.15% [at 174 µM] |  | 
48 | O=C(Nc1ccccc1)O[C@@H]1CO[C@H]2[C@@H]1OC[C@@H]2NS(=O)(=O)c1cccc2cccnc12 | -22.1% |  | 
49 | CCCNC(=O)N1CCC(Cn2c(C)cnc2-c2cccnc2)CC1 | -11.4% |  | 
50 | O=C(NCC1CC1)c1nc2c(o1)CCN(CCc1ccccc1)CC2 |  | inactive | 
51 | COc1ccc(CNC(=O)c2cccc3c2CCN3C(=O)c2ccc(F)cc2)cc1OC |  | 39.8 µM (active) | 
52 | COc1cccc(-c2cccc(C(=O)N3CCCC3C(=O)NCC3CC3)c2)c1 (stereo unspecified) | -10.9% |  | 
53 | O=C1CCN([C@@H]2CCC[C@H]2O)c2cc3c(cc2CN1Cc1ccccc1)OCO3 | -22.9% |  | 
54 | c1ccc(CO[C@@H]2CO[C@H]3[C@@H]2OC[C@@H]3n2nnnc2SCc2ccco2)cc1 |  | 89.1 µM (active) | 
55 | Cc1cccc(CC(=O)N2C[C@@H](CO)[C@H](c3ccccn3)C2)c1 | -12.2% |  | 
56 | Fc1cccc(-c2ncc[nH]2)c1 | -21.4% [at 230 µM] |  | 
57 | Cc1cccc(-c2cccc(CN3CCC(NC(=O)Cc4ccc(F)cc4)CC3)c2)c1 |  | 28.2 µM (active) | 
58 | Fc1ccc(CN2CC[C@H](c3nnc(-c4ccccc4F)o3)C2)cc1 | -21.5% [at 138 µM] |  | 
59 | COC[C@@H]1CN(Cc2ccccn2)C[C@H]1C(=O)N(C)C | -6.36% |  | 
60 | CNC(=O)CCN(C)c1nccc(-c2ccc(C)nc2C)n1 | -18.6% |  | 
61 | Cc1ccc(CN2CCOC[C@H]2c2ncc(-c3cccc(F)c3)[nH]2)cc1 |  | 79.4 µM (active) | 
62 | CN(C)C(=O)c1nc(-c2ccc(Cl)cc2Cl)c2cnccn12 |  |  | inactive
63 | O=C(CSc1ccncc1)N1CCCC(O)(CN2CCCC2)C1 (stereo unspecified) | 1.99% |  | 
64 | O=C(NCc1ccc(F)cc1)C1COC2(CCCCC2)N1C(=O)c1ccccc1 (stereo unspecified) | -8.67% |  | 
65 | CN1CCCN(C(=O)c2ccccc2OC(F)(F)F)c2ccccc21 | -29.8% |  | 
66 | C=CCN(C)C(=O)C[C@@H]1c2nc(NC(=O)c3ccc(C(C)(C)C)cc3)sc2C[C@@H]2[C@](C)(CO)[C@H](O)CC[C@]21C |  | 28.2 µM (active) | 
